Assay results as given in PubChem BioAssay (Tox21).
“And” between values parts separate entries of the source, which are not always exact repeats. Equal values may be shown once. Records with an inconclusive call do not appear. The source made the active and inactive calls. Unless noted, the call rests on the fitted dose curve; in most records, active means well fitted curve in the direction sought with a large enough effect in the repeat runs; inconclusive means weak or mixed curves; inactive means no such curve, though single readings can be large; an effect the other way counts as inactive or inconclusive.

Tests used:
[1] = qHTS assay to identify small molecule agonists of the estrogen receptor alpha (ER-alpha) signaling pathway in the presence of an antagonist - cell viability counter screen (AID 1259386);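 further: cells exposed to compounds for 22 h at 37 °C before the viability read; nearly all actives have a fitted effect of over 30% in size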; further: potency means the concentration at half of the fitted maximal effect
Method in brief: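 The test measures whether compounds kill ER-alpha reporter cells (VM7Luc4E2) under antagonist co-treatment (ICI-182,780, 10.0nM). Fluorescence from CellTiter-Fluor is read after a 22hr exposure.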

[2] = target: Progesterone receptor (Homo sapiens) (UniProt P06401); assay: qHTS assay to identify small molecule agonists of the progesterone receptor (PR) signaling pathway (AID 1346784; calls by dose curve; further: on the % scale 0 is the no-effect control and ±100 the full control effect; nearly all actives have a fitted effect of over 30% in size)
Progesterone receptor (Homo sapiens), sequence (P06401 whole entry, looked up): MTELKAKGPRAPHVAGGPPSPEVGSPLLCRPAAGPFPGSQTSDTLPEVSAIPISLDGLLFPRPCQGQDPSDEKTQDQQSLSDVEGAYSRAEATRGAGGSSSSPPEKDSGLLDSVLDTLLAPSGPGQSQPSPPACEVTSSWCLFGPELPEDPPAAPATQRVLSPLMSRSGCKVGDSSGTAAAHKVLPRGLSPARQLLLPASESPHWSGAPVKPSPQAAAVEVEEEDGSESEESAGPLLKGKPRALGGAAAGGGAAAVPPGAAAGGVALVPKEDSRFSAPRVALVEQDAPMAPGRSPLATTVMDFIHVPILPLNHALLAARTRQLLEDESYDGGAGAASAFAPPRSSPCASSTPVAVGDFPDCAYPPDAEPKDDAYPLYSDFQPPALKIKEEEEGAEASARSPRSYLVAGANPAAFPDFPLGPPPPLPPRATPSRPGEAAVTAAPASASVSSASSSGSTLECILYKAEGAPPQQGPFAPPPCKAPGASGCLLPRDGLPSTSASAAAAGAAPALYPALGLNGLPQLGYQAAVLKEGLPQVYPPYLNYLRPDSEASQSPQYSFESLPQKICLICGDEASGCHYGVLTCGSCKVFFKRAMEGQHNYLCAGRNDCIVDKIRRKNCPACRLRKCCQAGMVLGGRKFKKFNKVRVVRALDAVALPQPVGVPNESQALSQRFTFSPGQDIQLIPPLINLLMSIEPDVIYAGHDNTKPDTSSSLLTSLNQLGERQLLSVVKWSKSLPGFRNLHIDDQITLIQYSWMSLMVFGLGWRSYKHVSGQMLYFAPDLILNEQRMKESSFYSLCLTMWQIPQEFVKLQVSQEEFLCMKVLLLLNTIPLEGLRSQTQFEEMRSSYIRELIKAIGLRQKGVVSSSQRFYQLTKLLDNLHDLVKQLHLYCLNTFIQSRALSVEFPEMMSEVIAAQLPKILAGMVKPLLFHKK
Method in brief: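 Agonist qHTS: compounds pinned onto 3,000 PR-UAS-bla HEK 293T cells per well in charcoal-stripped serum medium, 16hr at 37C, then beta-lactamase activity measured by LiveBLAzer FRET fluorescence after 2 hours at room temperature.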

[3] = qHTS assay to identify small molecule antagonists of the TGF-beta/Smad signaling pathway - cell viability counter screen (AID 1346824); further: nearly all actives have a fitted effect of over 50% in size; further: potency means the concentration at half of the fitted maximal effect
Method in brief: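 SBE-bla HEK 293T cells were plated overnight at 37 C, then given compounds in DMSO plus TGF-beta1 (added as 0.25 ng/mL solution) for 5 hr. After the bla read, CellTiter-Glo was added to the same wells and luminescence read after 30 min at room temperature.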

[4] = qHTS assay to identify small molecule agonists of the TGF-beta/Smad signaling pathway - cell viability counter screen (AID 1346829); further: nearly all actives have a fitted effect of over 45% in size; further: potency means the concentration at half of the fitted maximal effect
Method in brief: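 Luminescence from CellTiter-Glo, read after a 30 min room-temperature incubation, gives cell viability of SBE-bla HEK 293T cells treated 5 hr with compounds at 37 C.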

[5] = target: Thyrotropin-releasing hormone receptor (Homo sapiens) (UniProt P34981); assay: qHTS assay to identify small molecule antagonists of the thyrotropin-releasing hormone receptor (TRHR) signaling pathway (AID 1346877; active means well fitted inhibition curve with a large enough effect in the repeat runs, not every such curve was filed as active; further: series mostly up to about 51 µM; on the % scale 0 is the no-effect control and ±100 the full control effect)
Thyrotropin-releasing hormone receptor (Homo sapiens), sequence (P34981 whole entry, looked up): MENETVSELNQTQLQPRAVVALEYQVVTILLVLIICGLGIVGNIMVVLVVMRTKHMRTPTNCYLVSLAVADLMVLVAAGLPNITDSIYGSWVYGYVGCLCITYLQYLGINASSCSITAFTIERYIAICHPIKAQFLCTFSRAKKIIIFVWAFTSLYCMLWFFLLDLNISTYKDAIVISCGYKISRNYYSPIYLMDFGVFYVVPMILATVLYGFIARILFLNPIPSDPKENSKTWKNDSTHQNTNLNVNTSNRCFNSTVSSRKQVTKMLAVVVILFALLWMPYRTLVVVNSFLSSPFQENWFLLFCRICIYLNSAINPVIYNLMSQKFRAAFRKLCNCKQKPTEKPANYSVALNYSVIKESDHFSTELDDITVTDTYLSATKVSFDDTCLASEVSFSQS
Method in brief: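 Overnight-plated (18 h, 37 °C) HEK293 cells expressing TRHR were dye-loaded 2 h, treated with compound, then stimulated with TRH at 1 nM final. Fluorescence intensity was captured every second for 3 min.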

[6] = target: Thyrotropin-releasing hormone receptor (Homo sapiens) (UniProt P34981); assay: qHTS assay to identify small molecule agonists of the thyrotropin-releasing hormone receptor (TRHR) signaling pathway (AID 1346891; calls by dose curve; further: series mostly up to about 58 µM; on the % scale 0 is the no-effect control and ±100 the full control effect)
Method in brief: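 Agonist-mode intracellular calcium readout: kinetic fluorescence over 3 min at 1 s intervals after compound addition to TRHR-HEK293 cells (18 h seeded, 2 h dye-loaded at 37 C). Fifteen concentrations, triplicates.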

[7] = target: Progesterone receptor (Homo sapiens) (UniProt P06401); assay: qHTS assay to identify small molecule antagonists of the progesterone receptor (PR) signaling pathway (AID 1346795; active means well fitted inhibition curve with a large enough effect in the signal ratio in the repeat runs, not every such curve was filed as active; the % refers to the signal ratio; further: potency means the concentration at half of the fitted maximal effect)
Method in brief: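 Antagonist mode with agonist R5020 at 1 nM final and 16 hr incubation at 37C. Reporter was beta-lactamase driven by UAS in HEK293T (PR-UAS-bla), 2% charcoal-stripped serum; signal from LiveBLAzer FRET substrate, 2 hr at room temperature.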

[8] = qHTS assay to identify small molecule agonists of the TGF-beta/Smad signaling pathway (AID 1346859; active means well fitted activation curve with a large enough effect in the signal ratio in the repeat runs, not every such curve was filed as active; the % refers to the signal ratio; further: series mostly up to about 77 µM; on the % scale 0 is the no-effect control and ±100 the full control effect)
Method in brief: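 Fluorescence (ex 405 nm; em 460 and 530 nm) was read 2 h after LiveBLAzer FRET substrate at RT. The preceding compound treatment of overnight-plated SBE-bla HEK293T cells lasted 5 h at 37 C.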

[9] = qHTS assay to identify small molecule antagonists of the progesterone receptor (PR) signaling pathway - cell viability counter screen (AID 1346798); further: nearly all actives have a fitted effect of over 50% in size; further: potency means the concentration at half of the fitted maximal effect
Method in brief: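 Cytotoxicity read as CellTiter-Glo luminescence (30 min, room temperature) in the same wells as the beta-lactamase readout. HEK293T PR-UAS-bla cells in charcoal-stripped 2% FBS received compound and R5020, then 16 h at 37C, 5% CO2.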

[10] = qHTS assay to identify small molecule agonists of the progesterone receptor (PR) signaling pathway - cell viability counter screen (AID 1346799; calls by dose curve; further: nearly all actives have a fitted effect of over 45% in size; further: potency means the concentration at half of the fitted maximal effect)
Method in brief: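 Cytotoxicity measured by CellTiter-Glo luminescence (30 min, RT) in the same wells as the PR beta-lactamase agonist read. Those HEK293T cells had 16 h compound treatment at 37 C in 2% charcoal-stripped FBS medium.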

CCCCN1C(=O)[C@@H]([C@H](O)C2CCCCC2)NC(=O)C12CCN(Cc1ccc(Oc3ccc(C(=O)O)cc3)cc1)CC2
inactive: Potency [1] | Potency [2] | Potency [3] | Potency [4] | Potency [5] | Potency [6]

Cc1cc(O)c2ccccc2c1O
inactive: Potency [5] | Potency [6]
active: Potency [1] 29.8 µM | Potency [7] 23.7 µM | Potency [3] 19 µM | Potency [4] 23.9 µM

Fc1ccc(C(c2ccc(F)cc2)N2CCN(C/C=C/c3ccccc3)CC2)cc1
active: Potency [7] 23.7 µM
inactive: Potency [1] | Potency [8]

Oc1cc2ccccc2c2ccccc12
active: Potency [1] 13.7 µM | Potency [7] 6.11 µM | Potency [9] 6.86 µM | Potency [3] 11 µM | Potency [4] 5.49 µM
inactive: Potency [5] | Potency [6]

OCc1c[nH]c2ccccc12
active: Potency [7] 25.8 µM
inactive: Potency [1] | Potency [3] | Potency [5] | Potency [6]

Cc1cccc(CN2CCN(C(c3ccccc3)c3ccc(Cl)cc3)CC2)c1 (centres undefined)
inactive: Potency [1] | Potency [2] | Potency [3] | Potency [4] | Potency [8] | Potency [5] | Potency [6]

CCN1/C(=C/C=C/c2sc3ccccc3[n+]2CC)Sc2ccccc21
active: Potency [1] 6.51 µM | Potency [7] 11.6 µM | Potency [4] 4.65 µM
inactive: activity, negative = inhibition [5] -4.16% [at 10.5 µM] | activation [6] -0.259% [at 11.8 µM]

C[C@H](CCC(=O)O)[C@H]1CC[C@H]2[C@@H]3CC[C@@H]4C[C@H](O)CC[C@]4(C)[C@H]3CC[C@]12C
active: Potency [7] 19.3 µM and 48.6 µM | Potency [9] 24.2 µM and 61.1 µM | Potency [10] 30.5 µM and 38.6 µM
inactive: Potency [1] | Potency [4]

[Cl][Bi]([Cl])([c]1ccccc1)([c]1ccccc1)[c]1ccccc1
active: Potency [1] 24.2 µM | Potency [9] 3.05 µM

CCC(C)Nc1ccc(NC(C)CC)cc1 (centres undefined)
active: Potency [1] 17.6 µM | Potency [7] 55.5 µM | Potency [3] 25 µM | Potency [4] 39.7 µM
inactive: Potency [5] | Potency [6]

CCCCCCCCCCCC(=O)NCCCN(C)C
active: Potency [7] 61.1 µM | Potency [9] 54.5 µM | Potency [10] 30.6 µM | Potency [3] 49 µM | Potency [4] 54.9 µM
inactive: Potency [1] | Potency [5] | Potency [6]

O=C1CCCc2c1cc1ccc3cccc4ccc2c1c34
inactive: Potency [1] | Potency [9] | Potency [3] | Potency [4] | Potency [5] | Potency [6]
active: Potency [7] 3.48 µM

CC1(C)CCC(C)(C)c2cc(C(=O)Nc3ccc(C(=O)O)cc3)ccc21
inactive: Potency [1] | Potency [2] | Potency [3] | Potency [4] | Potency [5] | Potency [6]

CCc1cc(Cc2cc(CC)cc(C(C)(C)C)c2O)c(O)c(C(C)(C)C)c1
active: Potency [1] 48.6 µM | Potency [9] 38.6 µM | Potency [10] 30.6 µM | Potency [3] 49 µM | Potency [4] 54.9 µM

CCCCCCCC/C=C\CCCCCCCCOCCO
inactive: Potency [6]
active: Potency [1] 35.5 µM | Potency [9] 31.6 µM | Potency [10] 25.1 µM | Potency [3] 63.7 µM | Potency [4] 63.7 µM

O=C(OCC(COC(=O)c1ccccc1)(COC(=O)c1ccccc1)COC(=O)c1ccccc1)c1ccccc1
inactive: Potency [1] | Potency [9] | Potency [10] | Potency [3] | Potency [4] | Potency [8] | Potency [5] | Potency [6]

CCCN(CCC)c1c([N+](=O)[O-])cc(C(F)(F)F)c(N)c1[N+](=O)[O-]
active: Potency [1] 60.9 µM | Potency [9] 34.3 µM | Potency [10] 21.6 µM | Potency [4] 48.9 µM
inactive: Potency [6]

O=[N+]([O-])c1cc([N+](=O)[O-])c2ccc(S(=O)(=O)O)cc2c1O
active: Potency [1] 19.2 µM
inactive: Potency [9] | Potency [10] | Potency [4]

CCN(CC)CCNC(=O)c1c(C)[nH]c(/C=C2\C(=O)Nc3ccc(F)cc32)c1C
active: Potency [1] 2.98 µM | Potency [9] 11.9 µM
inactive: Potency [3] | Potency [4] | Potency [8] | Potency [5] | Potency [6]

O=C(Oc1cccc2cccnc12)c1ccccc1
active: Potency [9] 4.22 µM
inactive: Potency [1] | Potency [3] | Potency [4] | Potency [5] | Potency [6]

CC(C)(C)c1ccc(C(=O)O)cc1
inactive: Potency [1] | Potency [9] | Potency [10] | Potency [3] | Potency [4] | Potency [8]

Nc1nc2ccccc2n1Cc1ccc(F)cc1
inactive: Potency [9] | Potency [10] | Potency [3] | Potency [4] | Potency [5] | Potency [6]
active: Potency [1] 29.8 µM

CCCC1O[C@@H]2C[C@H]3[C@@H]4CCC5=CC(=O)C=C[C@]5(C)[C@H]4[C@@H](O)C[C@]3(C)[C@]2(C(=O)CO)O1 (some centres undefined)
inactive: Potency [1] | Potency [9] | Potency [3] | Potency [4] | Potency [5] | Potency [6]

CC(=O)S[C@@H]1CC2=CC(=O)CC[C@]2(C)[C@H]2CC[C@@]3(C)[C@@H](CC[C@@]34CCC(=O)O4)[C@H]12
active: Potency [9] 24.3 µM
inactive: Potency [1] | Potency [3] | Potency [4] | Potency [5] | Potency [6]
